Source: PubChem BioAssay
Smad3 inh = blocks human Smad3 binding to FoxH1 peptide; P84022; TR-FRET Smad3/Dy647-FoxH1 peptide binding, europium anti-His; inhibition, % at 25 µM; actives 0.29% (n = 88,000); AID 630;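 active means compounds that reduce the energy-transfer binding signal between the protein and its labelled peptide by more than half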;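 further: 0% = Smad3 plus labelled peptide maximal FRET and 100% = peptide-only background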
Target sequence (P84022 whole entry, looked up): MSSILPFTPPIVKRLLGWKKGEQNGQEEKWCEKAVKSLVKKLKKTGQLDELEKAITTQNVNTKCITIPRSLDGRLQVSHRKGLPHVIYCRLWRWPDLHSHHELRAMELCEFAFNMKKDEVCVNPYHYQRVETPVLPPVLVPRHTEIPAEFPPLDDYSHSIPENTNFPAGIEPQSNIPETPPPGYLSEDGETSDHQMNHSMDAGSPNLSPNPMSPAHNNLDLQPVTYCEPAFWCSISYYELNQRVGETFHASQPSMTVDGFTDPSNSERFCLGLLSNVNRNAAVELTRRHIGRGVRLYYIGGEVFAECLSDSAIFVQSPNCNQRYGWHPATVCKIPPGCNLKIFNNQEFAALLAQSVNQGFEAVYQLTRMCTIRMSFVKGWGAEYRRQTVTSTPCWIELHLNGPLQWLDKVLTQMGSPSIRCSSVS
ERa SRC1 pot = ER-alpha (human) coactivator binding potentiation. P03372. TR-FRET ERalpha-LBD/SRC-Cy5 coactivator binding, 2 h; 100 = basal binding, no effect. coactivator binding (% of control), % at 25.6 µM. actives 1.3% (n = 86,000). AID 639; in the data active means activity above about 200%;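 further: binding measured in presence of low estradiol as agonist stimulus; 0% = peptide alone without receptor and 100% = receptor with peptide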
MT1-MMP txn act = activates MT1-MMP transcription; AID 750; HT1080 MT1-MMP promoter luciferase reporter, luminescence, overnight; active compounds read high; actives 0.16% (n = 86,000); activation factor at 10 µM;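 active means activation factor of at least 2 for MT1-MMP transcription at 10 µM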
Calb biofilm kill = kills Candida albicans biofilms | C. albicans biofilm + clotrimazole, Alamar Blue | inhibition, % at 6 µM | actives 0.14% (n = 85,000) | AID 834;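 active means inhibition above 20%; inactive means inhibition below 20%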;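 further: preformed 24 hr biofilms exposed to compound for 48 hr; 0% = biofilm without compound and 100% = blank killed by clotrimazole plus chlorhexidine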
ERb coact inh = blocks coactivator binding to human estrogen receptor beta. inhibition, % at 25.6 µM. TR-FRET ER-beta LBD / SRC1-Cy5 peptide binding; receptor agonist-loaded with 1 µM estradiol. Q92731. actives 1.3% (n = 86,000);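 active means compounds whose percent inhibition of the receptor-coactivator binding signal exceeds about 50% in the single-dose screen, limit read from the data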;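 further: 0% = receptor plus peptide wells without compound and 100% = peptide-only wells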
ERa SRC1 inh = ER-alpha (human) coactivator binding inhibition; AID 629; P03372; actives 1.7% (n = 86,000); TR-FRET ER-alpha LBD / SRC-1 peptide, estradiol-bound; inhibition, % at 25.6 µM; in the data active means inhibition above about 50%;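 further: 0% = receptor plus peptide control and 100% = peptide only without receptor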
* = called active by the depositor; / = not tested or not shown; + = active, no number; [ ] = another dose, or the depositor's remark. Most compounds without a hit are left out; they make up all but 3.8% or so of the library.

SMILES	Smad3 inh	ERa SRC1 pot	MT1-MMP txn act	Calb biofilm kill	ERb coact inh	ERa SRC1 inh
COc1cccc(-c2ccc(-c3noc(-c4ccccc4F)n3)c(OC)n2)c1	26.7	190.5	1.2	6.4	5.8	21.6
Fc1ccccc1CSc1ncnc2c1oc1ccccc12	4.2	213.0*[fluorescence artefact?]	1	8.6	31.4	28.1
Cc1ccc(-c2csc(NC(=O)c3ccno3)n2)cc1	3.0	28.6	1.1	3.9	75.0*	73.1*
O=C(O)c1c2c(c(O)c3c1CN(C1CCCCC1)CO3)OCN(C1CCCCC1)C2	62.4*	/	/	/	/	/
CCS(=O)(=O)NCc1csc(-c2ccccc2)n1	-4.7	90.8	1.4	25.1*	30.9	-1.5
CCc1nnc(NC(=O)C2Cc3ccccc3CN2S(=O)(=O)c2ccc(C)cc2)s1 (configuration not stated)	11.2	89.4	1.7	1.0	6.8	1.2
CC(=NC1CCCCC1)c1ccccc1O	15.8	/	/	/	/	/
O=C(O)CCNCC(=O)O	-1.1	/	/	/	/	/
CCc1cccc2c(C(=O)Cn3nnc(-c4ccc(OC)c(OC)c4)n3)c[nH]c12	8.9	103.4	1.1	-1.8	26.9	61.5*
O=C(Cc1ccc(Cl)cc1)Nc1ccc2oc(-c3ccncc3)nc2c1	5.2	456.4*	0.9	9.8	8.4	5.2
O=C(Cc1ccccc1)Nc1ccc2oc(-c3cccnc3)nc2c1	2.1	789.5*	1.2	7.4	-16.5	-63.5
COc1ccc(OCCCC(=O)NCC(C)C)cc1	-0.1	107.6	1.1	64.5*	-4.7	-0.6
COc1ccc2c(C)cc(SCC(=O)c3ccc4c(c3)OCO4)nc2c1	-3.8	300.3*[fluorescence artefact?]	1.3	3.9	12.1	16.1
O=C(CSc1ncnc2c1oc1ccccc12)Nc1ccccc1F	47.5	406.4*[fluorescence artefact?]	1	3.6	54.8*[fluorescence artefact?]	47.3
COc1c(F)c(F)c(C(=O)Nc2ccc3oc(-c4ccncc4)nc3c2)c(F)c1F	-6.3	140.0	0.9	-2.2	18.8	23.7
COc1ccc(-c2nc3cc(NC(=O)c4ccc5c(c4)OCO5)ccc3o2)cc1	-5.7	412.2*[fluorescence artefact?]	1.2	-3.4	43.5	39.8
CCOc1ccc2nc(Nc3nc4c(c(=O)[nH]3)CCC4)nc(C)c2c1	19.2	177.8	1.3	9.8	35.7	52.3*[fluorescence artefact?]
COc1ccc2nc(-c3ccco3)c(-c3ccco3)nc2c1	20.1	11.6	0.9	0.1	98.1*[fluorescence artefact?]	97.1*[fluorescence artefact?]
CC(Oc1ccc(Cl)cc1Cl)C(=O)NC1CCSC1=O (configuration not stated)	1.9	96.9	1.1	2.7	-0.9	-5.3
COc1ccc(NC(C)=O)cc1NC(=O)CN1CCN(S(=O)(=O)c2ccc(C(C)C)cc2)CC1	-11.8	248.9*[fluorescence artefact?]	1	1.8	45.8	-3.8
CCOC(=O)Cn1c(CN2CCN(c3cccc(Cl)c3)CC2)nc2c1c(=O)[nH]c(=O)n2C	-5.8	123.3	1.2	7.3	70.7*[fluorescence artefact?]	-3.3
CCc1nc2oc3cc(OC)ccc3c(=O)c2c(=O)n1Cc1ccco1	3.3	78.2	1.2	7.3	58.6*	37.3
Cc1ccc(N2C(=O)c3ccc(C(=O)O)cc3C2=O)cc1C	2.8	87.4	1.1	5.9	-5.7	-5.0
Cc1cc(C)cc(OCC(=O)NCCN2CCOCC2)c1	2.0	111.6	1.2	4.1	85.2*[fluorescence artefact?]	-9.5
CSc1nc(N(CCO)CCO)c2sc3nc(-c4ccco4)c4c(c3c2n1)CCC4	32.0	52.3	1	7.6	83.4*[fluorescence artefact?]	80.7*[fluorescence artefact?]
SMILES	Smad3 inh	ERa SRC1 pot	MT1-MMP txn act	Calb biofilm kill	ERb coact inh	ERa SRC1 inh
CC1(C)Cc2nc3sc4c(SCC(=O)NCc5ccco5)ncnc4c3cc2CO1	-8.9	289.0*[fluorescence artefact?]	0.8	8.5	39.6	25.5
CCC1CCCCN1C(=O)c1c[nH]c2ccc(S(=O)(=O)N(C)c3ccc(Cl)cc3)cc2c1=O (configuration not stated)	19.9	26.5	1.1	1.4	13.8	57.6*[fluorescence artefact?]
FC(F)(F)c1cc(NC(=S)N2c3ccccc3-n3cccc3[C@H]2c2cccnc2)cc(C(F)(F)F)c1	14.5	/	/	/	/	/
O=C(c1ccco1)N1CCN(C(=O)c2oc(=O)c3ccccc3c2-c2ccccc2)CC1	11.9	93.8	1	8.0	-9.1	-3.2
Cc1cc(C(C)(C)C)cc(CNC2CCCCC2)c1O	1.6	/	/	/	/	/
COc1ccc(Nc2nc(N3CCCC3)c3ccccc3n2)cc1	-8.1	34.1	0.8	5.9	5.8	68.5*[fluorescence artefact?]
CCCCn1cnc2c(SC)ncnc21	1.5	/	/	/	/	/
O=C(CSc1nnc(SCC(=O)c2ccco2)s1)c1ccco1	-0.8	66.8	1.2	9.3	53.4*	59.6*
CSc1nc(N2CCOCC2)c2c3c(sc2n1)CCC3	-2.7	77.6	1.2	2.1	61.8*[fluorescence artefact?]	18.0
CCC(=O)Nc1cc(OC)c(NC(=O)c2ccccc2)cc1OC	-3.2	58.9	1.1	9.7	53.0*[fluorescence artefact?]	64.3*[fluorescence artefact?]
CC1(C)Cc2c(c(-c3ccccc3)[nH]c(=O)c2C#N)CS1	3.7	122.6	1.1	4.6	2.8	8.8
Cc1noc(NC(=O)Nc2ccccc2F)c1C#N	6.2	/	/	/	/	/
Cc1sc(NC(=O)CSc2nnc(COc3ccccc3)n2C)c(C#N)c1C	12.4	131.5	1	7.5	3.1	1.2
Cc1nc2ncnn2c(N2CCN(C(=O)Cc3cccs3)CC2)c1C	-18.7	27.4	1	-0.7	85.3*[fluorescence artefact?]	89.8*[fluorescence artefact?]
Oc1ccc(N=Cc2ccc(-c3cccs3)s2)cc1	11.6	33.6	1	5.3	62.5*[fluorescence artefact?]	33.4
O=C(Nc1ccc2oc(-c3ccccc3)nc2c1)c1ccc2c(c1)OCCO2	8.0	147.6	1.2	0.2	18.2	37.4
O=C(NCCCN1CCN(Cc2ccccc2)CC1)C1CCN(c2nnc(-n3cccc3)s2)CC1	12.9	86.9	1.3	4.6	21.0	29.4
Cc1ccc(S(=O)(=O)NCc2cccc([N+](=O)[O-])c2)cc1	14.4	/	/	/	/	/
NNC(=O)c1ccc[n+](CCc2ccccc2)c1	0.4	/	/	/	/	/
Oc1ccc(-c2cn3c(n2)SCC3)cc1	12.2	113.9	/	-7.0	67.2*[fluorescence artefact?]	-7.7
N#C/C(=N\Nc1ccccc1F)C(=N)N1CCCCC1	-1.3	127.8	2*	-4.0	60.0*[fluorescence artefact?]	-5.0
Cc1sc(/N=C/c2ccccc2O)c(C#N)c1C	5.6	106.1	2*	3.8	-13.8	1.6
COC(=O)c1c(C)[nH]c(C(=O)COC(=O)Cc2ccc3c(c2)OCCO3)c1C	0.3	260.3*[fluorescence artefact?]	1.1	10.6	0.2	-0.8
C[N@@+]1(Cc2ccc(Cl)c(Cl)c2)CCC[C@@H]1c1ccc[n+](Cc2ccc(Cl)c(Cl)c2)c1	1.3	/	/	/	/	/
COc1ccc2c(=O)c3c(=O)n(Cc4ccco4)c(-c4ccco4)nc3oc2c1	15.4	48.8	1.2	-0.9	60.3*	75.2*[fluorescence artefact?]
CC(=O)Nc1nonc1-c1nc2ccccc2n1Cc1nnc(C)o1	-6.7	79.0	1.1	-1.7	31.4	13.2
COc1ccc(Nc2nc3ccccc3n3cnnc23)cc1	11.0	104.8	0.8	-7.1	17.4	-3.6
CC(C)CC(C(=O)OCC(=O)Nc1ncc(Cl)cc1Cl)N1C(=O)c2ccccc2C1=O (configuration not stated)	-0.6	107.1	1.1	4.0	28.0	10.5
